# Data from PubChem BioAssay (EPA / NIEHS).
# The source made the active and inactive calls. How the source made its calls: active means hit-call score of the fitted dose curve at least 0.9, where 1 is the maximum; inactive means score below 0.9.
# Read-out: Apolipoprotein A-V (APOA5) gene, APOA5 (gene 116519)
# Assay: LTEA_HepaRG_APOA5: Life Technologies and Expression Analysis (LTEA) Assay for Apolipoprotein A-V (APOA5) gene using HepaRG (AID 2283474)
# Settings: mRNA level, 48 h; actives raise or lower the signal
# In short: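 Differentiated human HepaRG cells were exposed in duplicate for 48 h to eight half-log concentrations from 100 uM in 0.5% DMSO. APOA5 mRNA was quantified by TaqMan qRT-PCR, normalized to ACTB, GAPDH and POLR2A, and fitted bidirectionally against DMSO.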
# Apoptosis regulator Bcl-2 (Homo sapiens), sequence (P10415 whole entry, looked up): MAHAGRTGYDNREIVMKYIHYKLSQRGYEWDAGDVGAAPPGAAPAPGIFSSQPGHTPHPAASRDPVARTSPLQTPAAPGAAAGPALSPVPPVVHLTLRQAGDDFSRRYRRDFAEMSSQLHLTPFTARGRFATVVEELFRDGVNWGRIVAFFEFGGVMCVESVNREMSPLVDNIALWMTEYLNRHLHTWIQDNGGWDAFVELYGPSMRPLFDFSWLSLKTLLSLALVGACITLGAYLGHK
SMILES,outcome,AC50
CC(Oc1cccc(Cl)c1)C(=O)O (stereo not drawn),inactive,
CCCCOC(=O)c1ccccc1C(=O)O,inactive,
CON=C(C(=O)OC)c1ccccc1CON=C(C)c1cccc(C(F)(F)F)c1,inactive,
C#CC(C)(C)NC(=O)c1cc(Cl)cc(Cl)c1,inactive,
CC[C@H](C)[C@H]1O[C@]2(C=C[C@@H]1C)C[C@@H]1C[C@@H](C/C=C(\C)[C@@H](O[C@H]3C[C@H](OC)[C@@H](O[C@H]4C[C@H](OC)[C@@H](NC)[C@H](C)O4)[C@H](C)O3)[C@@H](C)/C=C/C=C3\CO[C@@H]4[C@H](O)C(C)=C[C@@H](C(=O)O1)[C@]34O)O2,inactive,
Nc1c(Cl)cc([N+](=O)[O-])cc1Cl,,68.5 µM (active)
CC(C)N(C(=O)SCC(Cl)=C(Cl)Cl)C(C)C,inactive,
Cc1nn(-c2cc(NS(C)(=O)=O)c(Cl)cc2Cl)c(=O)n1C(F)F,inactive,
C[Si](Cn1cncn1)(c1ccc(F)cc1)c1ccc(F)cc1,,15.8 µM (active)
CNc1cnn(-c2cccc(C(F)(F)F)c2)c(=O)c1Cl,inactive,
C#CCC1=C(C)C(OC(=O)C2C(C=C(C)C)C2(C)C)CC1=O (stereo not drawn),inactive,

# Read-out: Apoptosis regulator Bcl-2 (Homo sapiens) (UniProt P10415)
# Assay: LTEA_HepaRG_BCL2: Life Technologies and Expression Analysis (LTEA) Assay for Bcl-2 gene using HepaRG (AID 2283475)
# Settings: mRNA level, 48 h; actives raise or lower the signal
# In short: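 HepaRG, plated 48 h then switched to serum-free induction medium; dosed 48 h, 8 conc. (max 100 uM, half-log steps), duplicate, 0.5% DMSO. Lysis in RLT, RNA isolated, TaqMan qRT-PCR for BCL2; ACTB/GAPDH/POLR2A normalisation; bidirectional fit vs DMSO.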
SMILES,outcome,AC50
COP(=O)(NC(C)=O)SC (stereo not drawn),inactive,
CSc1nc(NC(C)C)nc(NC(C)C)n1,inactive,
COP(=O)(OC)OC(Br)C(Cl)(Cl)Br (stereo not drawn),inactive,
CC(=NC#N)N(C)Cc1ccc(Cl)nc1,inactive,
CN1COCN(Cc2cnc(Cl)s2)C1=N[N+](=O)[O-],inactive,
COc1ccc(C(=CC(=O)N2CCOCC2)c2ccc(Cl)cc2)cc1OC,inactive,
CNC(=O)ON=C(C)SC,inactive,
CCOP(=S)(OCC)SCCSCC,inactive,
COP(=O)(OC)C(O)C(Cl)(Cl)Cl (stereo not drawn),inactive,
CCOP(=O)(OCC)Oc1cc(C)nc(C(C)C)n1,inactive,
CCC(CC)Nc1c([N+](=O)[O-])cc(C)c(C)c1[N+](=O)[O-],inactive,
CCOP(=S)(OCC)Oc1ccc([N+](=O)[O-])cc1,inactive,
CC(C1CC1)C(O)(Cn1cncn1)c1ccc(Cl)cc1 (stereo not drawn),inactive,
CNC(=O)ON=C(SC)C(=O)N(C)C,inactive,
CNC(=O)Oc1cccc2c1OC(C)(C)O2,inactive,
CCc1cnc(C2=NC(C)(C(C)C)C(=O)N2)c(C(=O)O)c1 (stereo not drawn),inactive,
Cc1cc(C2CC2)nc(Nc2ccccc2)n1,inactive,
CCCSP(=O)(OCC)SCCC,inactive,

SMILES,outcome,AC50
COc1cc(OC)nc(Sc2cccc(Cl)c2C(=O)O)n1,inactive,
CC1(C(=O)Nc2ccc(O)c(Cl)c2Cl)CCCCC1,inactive,
CSc1nnc(C(C)(C)C)c(=O)n1N,inactive,
CCC(=O)Nc1ccc(Cl)c(Cl)c1,inactive,
CCOP(=O)(NC(C)C)Oc1ccc(SC)c(C)c1 (stereo not drawn),inactive,
CC1=NNC(=O)N(/N=C/c2cccnc2)C1,inactive,
CSC1=N[C@@](C)(c2ccccc2)C(=O)N1Nc1ccccc1,,30.2 µM (active)
CC(Oc1cccc(Cl)c1)C(=O)O (stereo not drawn),inactive,
CCCCOC(=O)c1ccccc1C(=O)O,inactive,
CON=C(C(=O)OC)c1ccccc1CON=C(C)c1cccc(C(F)(F)F)c1,inactive,
C#CC(C)(C)NC(=O)c1cc(Cl)cc(Cl)c1,inactive,
CC[C@H](C)[C@H]1O[C@]2(C=C[C@@H]1C)C[C@@H]1C[C@@H](C/C=C(\C)[C@@H](O[C@H]3C[C@H](OC)[C@@H](O[C@H]4C[C@H](OC)[C@@H](NC)[C@H](C)O4)[C@H](C)O3)[C@@H](C)/C=C/C=C3\CO[C@@H]4[C@H](O)C(C)=C[C@@H](C(=O)O1)[C@]34O)O2,inactive,
Nc1c(Cl)cc([N+](=O)[O-])cc1Cl,,50 µM (active)
CC(C)N(C(=O)SCC(Cl)=C(Cl)Cl)C(C)C,inactive,
Cc1nn(-c2cc(NS(C)(=O)=O)c(Cl)cc2Cl)c(=O)n1C(F)F,inactive,
C[Si](Cn1cncn1)(c1ccc(F)cc1)c1ccc(F)cc1,,35 µM (active)
CNc1cnn(-c2cccc(C(F)(F)F)c2)c(=O)c1Cl,inactive,
C#CCC1=C(C)C(OC(=O)C2C(C=C(C)C)C2(C)C)CC1=O (stereo not drawn),inactive,

# Read-out: Bcl-2 (BID) gene, BID (gene 637)
# Assay: LTEA_HepaRG_BID: Life Technologies and Expression Analysis (LTEA) Assay for Bcl-2 (BID) gene using HepaRG (AID 2283476)
# Settings: mRNA level, 48 h; actives raise or lower the signal
# In short: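 Transcript levels of BID, measured by qRT-PCR and normalized to three housekeeping genes, were fitted bidirectionally against DMSO controls. Cells were HepaRG, dosed 48 h at up to 100 uM.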
SMILES,outcome,AC50
COP(=O)(NC(C)=O)SC (stereo not drawn),inactive,
CSc1nc(NC(C)C)nc(NC(C)C)n1,inactive,
COP(=O)(OC)OC(Br)C(Cl)(Cl)Br (stereo not drawn),inactive,
CC(=NC#N)N(C)Cc1ccc(Cl)nc1,inactive,
CN1COCN(Cc2cnc(Cl)s2)C1=N[N+](=O)[O-],inactive,
COc1ccc(C(=CC(=O)N2CCOCC2)c2ccc(Cl)cc2)cc1OC,inactive,
CNC(=O)ON=C(C)SC,inactive,
CCOP(=S)(OCC)SCCSCC,inactive,
COP(=O)(OC)C(O)C(Cl)(Cl)Cl (stereo not drawn),,0.155 µM (active)
CCOP(=O)(OCC)Oc1cc(C)nc(C(C)C)n1,inactive,
CCC(CC)Nc1c([N+](=O)[O-])cc(C)c(C)c1[N+](=O)[O-],inactive,
CCOP(=S)(OCC)Oc1ccc([N+](=O)[O-])cc1,inactive,
CC(C1CC1)C(O)(Cn1cncn1)c1ccc(Cl)cc1 (stereo not drawn),inactive,
CNC(=O)ON=C(SC)C(=O)N(C)C,inactive,
CNC(=O)Oc1cccc2c1OC(C)(C)O2,inactive,
CCc1cnc(C2=NC(C)(C(C)C)C(=O)N2)c(C(=O)O)c1 (stereo not drawn),inactive,
Cc1cc(C2CC2)nc(Nc2ccccc2)n1,inactive,
CCCSP(=O)(OCC)SCCC,inactive,

SMILES,outcome,AC50
COc1cc(OC)nc(Sc2cccc(Cl)c2C(=O)O)n1,inactive,
CC1(C(=O)Nc2ccc(O)c(Cl)c2Cl)CCCCC1,inactive,
CSc1nnc(C(C)(C)C)c(=O)n1N,inactive,
CCC(=O)Nc1ccc(Cl)c(Cl)c1,inactive,
CCOP(=O)(NC(C)C)Oc1ccc(SC)c(C)c1 (stereo not drawn),inactive,
CC1=NNC(=O)N(/N=C/c2cccnc2)C1,inactive,
CSC1=N[C@@](C)(c2ccccc2)C(=O)N1Nc1ccccc1,inactive,
CC(Oc1cccc(Cl)c1)C(=O)O (stereo not drawn),inactive,
CCCCOC(=O)c1ccccc1C(=O)O,inactive,
CON=C(C(=O)OC)c1ccccc1CON=C(C)c1cccc(C(F)(F)F)c1,inactive,
C#CC(C)(C)NC(=O)c1cc(Cl)cc(Cl)c1,inactive,
CC[C@H](C)[C@H]1O[C@]2(C=C[C@@H]1C)C[C@@H]1C[C@@H](C/C=C(\C)[C@@H](O[C@H]3C[C@H](OC)[C@@H](O[C@H]4C[C@H](OC)[C@@H](NC)[C@H](C)O4)[C@H](C)O3)[C@@H](C)/C=C/C=C3\CO[C@@H]4[C@H](O)C(C)=C[C@@H](C(=O)O1)[C@]34O)O2,,25 µM (active)
Nc1c(Cl)cc([N+](=O)[O-])cc1Cl,,83.3 µM (active)
CC(C)N(C(=O)SCC(Cl)=C(Cl)Cl)C(C)C,inactive,
Cc1nn(-c2cc(NS(C)(=O)=O)c(Cl)cc2Cl)c(=O)n1C(F)F,inactive,
C[Si](Cn1cncn1)(c1ccc(F)cc1)c1ccc(F)cc1,,50 µM (active)
CNc1cnn(-c2cccc(C(F)(F)F)c2)c(=O)c1Cl,inactive,
C#CCC1=C(C)C(OC(=O)C2C(C=C(C)C)C2(C)C)CC1=O (stereo not drawn),inactive,
